According to PubChem BioAssay AID651550 (National Center for Advancing Translational Sciences (NCATS), 2012):
Screen size: about 360,000 compounds; about 1,100 (0.31%) were called active. Rule as the data show it: active = activity change below about -80%; inconclusive = mostly about -51% to -80%; inactive = weaker than that. What follows is part of a selection rich in actives, with near analogues and random picks from the rest.

Target: RAC-alpha serine/threonine-protein kinase (Homo sapiens) (UniProt P31749)
Assay: HTS Assay for Inhibitors of Akt Phophorylation: Primary Screen
Conditions: Neuro2A IGF-stimulated pAkt S473 HTRF, 20 min; at 50 µM, hits give low values
Description: The serine/threonine protein kinase Akt (protein kinase B) regulates various cellular processes, including cell survival, growth, proliferation, migration and differentiation. It has been well established that Akt is activated through two essential steps involving membrane translocation and phosphorylation. Cytosolic Akt is recruited to the plasma membrane via the interaction between the PH domain and membrane PIP3 produced by phosphoinositide-3 kinase (PI3K) upon growth factor receptor stimulation. The membrane-Akt interaction results in conformational changes of Akt, enabling its activation through phosphorylation at T308 in the kinase domain and at S473 in the C-terminal hydrophobic motif by PDK1 and mTOR-rictor complex (mTORC2), respectively. […] These findings indicate that S473 phosphorylation, as an important modulator of Akt activation, may be a valuable drug target for cell growth, survival, proliferation and differentiation. These inhibitors also may have significant therapeutic potential with fewer side effects, especially for the conditions involving hyperactive Akt signaling, such as cancer and Alzheimer's disease.
To this end, a miniaturized assay was developed to be screened against the Molecular Libraries Small Molecule Repository (MLSMR).
NIH Chemical Genomics Center [NCGC]
NIH Molecular Libraries Probe Centers Network [MLPCN]
Assay Submitter (PI): Hee-Yong Kim, National Institute on Alcohol Abuse and Alcoholism
3 uL of Neuro2A cell suspension in DMEM containing 0.5% FBS and […] antibiotics mix was plated in a white solid bottom tissue culture-treated 1536-well plate (Greiner Bio-One, Monroe, NC) at 4,500 cells per well and incubated overnight at 37 deg C. 23 nL/well of compound solutions in DMSO was added with Pintool transfer (Kalypsis, San Diego, CA) at single […] final concentration. Then, the cells were stimulated with 1.5 uL of IGF (6 nM final concentration) and incubated at 37 deg C for 20 min. The reaction was terminated by the addition of 1.5 uL blocking reagent mixed with lysis buffer (1:25 correspondingly) provided with HTRF(R) Phospho Akt (Ser473) kit (Cisbio US, Bedford, MA), with following incubation for 50 min at ambient temperature. The detection HTRF conjugates from the kit were prepared according to the protocol, pre-mixed 1:1 prior to dispensing, and 2 uL/well was added with BioRAPTR FRD dispenser (Beckman Coulter). The assay plates were incubated for 24 hours at ambient temperature, and the HTRF fluorescence was measured using Envision plate reader (PerkinElmer) with excitation at 330nm, emission at 615nm (Eu(3)-Cryptate donor signal) and 665nm (d2 acceptor signal). The ratio of […] was calculated for each well.
% is scaled to controls: 0 for no effect and ±100 for the full control effect.

Activity change, active:
N#Cc1nc(Cc2ccccc2)oc1NCCc1ccccc1 -105%, Cc1cccc(OCc2nnc(SCn3nnc4ccccc4c3=O)o2)c1 -101%, Cc1ccc(F)cc1NC(=O)Cc1nn(C)c(=O)c2ccccc12 -106%, CC(CN1CCCCC1)OC(=O)c1ccccc1Cl (stereo unspecified) -96.5%, O=C(c1ccc2c(c1)C(=O)N(c1ccc(Cl)cc1)C2=O)N1CCN(c2ccccn2)CC1 -121%, c1ccc(CSc2ncnc3c2sc2nc(N4CCOCC4)c4c(c23)CCCC4)cc1 -92.8%, CC(C)(C)n1c(=O)[nH]c2c(c1=O)CCC2 -114%, CCOc1ccc(N(CC(=O)NCc2ccc(OC)cc2)S(=O)(=O)c2c(C)noc2C)cc1 -134%, O=C1C=C(c2ccc(Cl)cc2)C(=O)N1Nc1ccccc1 -112%, Cc1cc(-c2ccccc2)nc(N2CCC(C(=O)NC34CC5CC(CC(C5)C3)C4)CC2)n1 -97.3%, N#Cc1c(N)nc2c3c(sc(=N)c2c1N)NC(=O)CC3c1ccccc1Cl (stereo unspecified) -87.7%, Cc1cccc(C)c1NC(=O)CCS(=O)(=O)c1cccc2nsnc12 -101%, O=C(O)CCN1C(=O)CC2(CCCCC2)C1=O -117%, c1ccc(Nc2nc(-c3ccncc3)cs2)nc1 -89.8%, COc1cccc(N(CC(=O)N2CCc3ccccc3C2)S(C)(=O)=O)c1 -106%, CC(C)(C)NC(=O)C(c1ccncc1)N(C(=O)CNC(=O)c1ccco1)c1ccc2c(c1)OCO2 (stereo unspecified) -97.2%, C=CCNC(=O)CCCC(=O)NCC=C -102%, FC(F)(F)c1cc(-c2ccco2)nc(NCc2ccc(Cl)cc2)n1 -102%, CCC(c1nnnn1C1CCCC1)N(Cc1cccs1)Cc1cc2cccc(C)c2[nH]c1=O (stereo unspecified) -108%, Cc1ccc2c(c1)N(C(=O)CCC(=O)N1CCc3ccccc3C1)CCO2 -105%

Activity change, inactive:
CCC(C(=O)NCc1ccccc1)n1c(Cc2cc(F)cc(F)c2)nc2ccccc21 (stereo unspecified), COc1cccc(-c2ccc3c(c2)N(Cc2ccccc2OC)C(=O)C(C)S3)c1 (stereo unspecified), Cc1cccc(C(=O)Nc2ccc3c(c2)C(=O)N(CC(C)C)C3=O)c1, Cc1ccc(N(Cc2ccccc2O)C(=O)c2ccccc2F)cc1, Cc1ccc(S(=O)(=O)N2CC3C(=O)C[C@@H](c4ccccc4Cl)N(S(=O)(=O)c4ccc(C)cc4)C3CC2c2ccccc2)cc1 (stereo partly specified), Cc1cc(Br)cn2c(Cc3ccccc3C(F)(F)F)c(-c3ccc(Cl)cc3)nc12, CCN1C(=O)/C(=C\N2CCOCC2)SC1=S, CCOc1ccc(NC(=O)CCS(=O)(=O)c2cccc3nsnc23)cc1, O=C(CN1C(=O)NC2(CCCCCC2)C1=O)NC1CC1, COc1ccc(-n2ncc3c(SCC(=O)NNC(C)=O)ncnc32)cc1, O=C(COC(=O)c1cc2c(s1)CCCC2)NCc1ccccc1Cl, CC(C)(C)NC(=O)C(CCc1ccccc1)n1c(=O)c(-c2ccccc2)nc2ccccc21 (stereo unspecified), CC1CCN(c2oc(-c3ccccc3F)nc2C#N)CC1, COCCN1C(=O)C(=O)/C(=C(/O)c2ccc(S(=O)(=O)N3CCOCC3)cc2)C1c1ccc(O)c(OC)c1 (stereo unspecified), O=C(c1ccc2c(c1)N(Cc1ccc(F)cc1)C(=O)c1ccccc1S2(=O)=O)N1CCN(c2ccccn2)CC1, CCCCCn1nnnc1-c1nc2cc3ccccc3cc2[nH]c1=O, N#Cc1nc(COc2ccc(Cl)cc2)oc1N1CCCC1, COc1ccc(C2CC(=O)Nc3sc(=N)c4c(N)c(C#N)c(N)nc4c32)cc1OC (stereo unspecified), N#Cc1nc(Cc2cccc3ccccc23)oc1NCc1ccc2c(c1)OCO2 -4.85%, CCOC(=O)CN(C(=O)CN1CCOCC1)c1ccc(Br)cc1 1.02%, CC(=O)C[C@@H]1OC[C@H](CO)N1S(=O)(=O)c1ccc(C)cc1, O=C(C(=O)N1CCN(c2ccccc2)CC1)c1ccc2c(c1)OCO2, CCOCCn1c(-c2ccccc2)nc2ccccc21, COc1ccc(-c2nc3ccccc3n2CCC(C)C)cc1OC -7.53%, O=C(c1cc2cc(Br)cc(Br)c2oc1=O)N1CCOCC1, Cc1ccc(C)c(NC(=O)COC(=O)c2nn(C)c(=O)c3ccccc23)c1, Cc1cccc(OCc2nnc(SCc3nc4cc(C(F)(F)F)ccc4c(=O)[nH]3)o2)c1 -3.13%, COc1nc(NCc2ccc(Cl)cc2)nc(OC)n1 1.36%, Cc1ccc2[nH]c(=O)c(COC(=O)c3ccccn3)cc2c1 -7.82%, Cc1cccc(N(C(=O)c2csnn2)C(C(=O)NCc2ccccc2)c2ccncc2)c1 (stereo unspecified), NS(=O)(=O)c1ccc(CCNC(=O)NC2CCCCC2)cc1, CC(C)(Oc1ccc(Cl)cc1)C(=O)OCC(=O)NCCc1ccc(S(N)(=O)=O)cc1, COc1ccc(C(CNC(=O)CSc2ccccc2)N2CCOCC2)cc1 (stereo unspecified), CCC(C)CN1C(=O)CN(S(C)(=O)=O)CC1(C)C(=O)Nc1ccc2c(c1)OCCO2 (stereo unspecified), COc1ccc(C(=O)NC2CCN(C(=O)Nc3ccc(F)cc3)CC2)cc1, COCCNC(=O)C1C(=O)Nc2ccccc2C(=O)N1c1ccc2c(c1)OCCO2 (stereo unspecified), CC(=O)Nc1ccc(S(=O)(=O)N(C)CC(=O)NCCC2=CCCCC2)cc1, Cc1cc(F)ccc1NC(=O)C(C)n1c2ccccc2c2nc(=O)cc(C)n21 (stereo unspecified), CCCc1cc(=O)[nH]c(SCC(=O)Nc2sc3c(c2C#N)CCCC3)n1, COC(=O)[C@]12CCCCC=C1N(Cc1ccc3c(c1)OCO3)C(=O)[C@H](CC(=O)NCc1cccs1)C2, CCOC(=O)C1CCN(C(=O)C2CCN(S(=O)(=O)c3c(C)noc3C)CC2)CC1, CC1(C(=O)O)CCCN(C(=O)/C=C/c2ccccc2)C1 (stereo unspecified), CCOC(=O)N1CCN(C(=O)C[C@@H]2C[C@@]3(C(=O)OC)CC(C)(C)CC=C3N(Cc3ccco3)C2=O)CC1, CCN(CC)CCCN=C(N)N, CCC(c1nnnn1Cc1ccco1)N(CCc1ccccc1)Cc1cc2cccc(C)c2[nH]c1=O (stereo unspecified) -20.5%, COC(=O)C[C@H]1C=C[C@H](NC(=O)c2ccc(F)cc2)[C@@H](CO)O1, NNC(=O)CSc1nnc(-c2ccccc2)n1-c1ccccc1, O=C(N[C@H]1CC[C@H](CC(=O)N2CCCCC2)O[C@@H]1CO)c1cccc(F)c1, CCN(C(=O)COC(=O)c1cc(NS(=O)(=O)c2ccc(Cl)c([N+](=O)[O-])c2)ccc1O)C1CCCCC1, CC(=O)Cc1nsc(NC(=O)c2ccc(COc3ccc(C)cc3)o2)n1, CCOC(=O)[C@]12CCCC=C1N(CCC1=CCCCC1)C(=O)[C@H](CC(=O)N1CCCCC1)C2, O=C(C[C@H]1CC[C@H]2[C@@H](COC[C@H](O)CN2C(=O)c2ccccn2)O1)N1CCN(c2ccccc2)CC1, CCOC(=O)C1C(C)C(C(C)(C)C)N(S(=O)(=O)c2ccc(C)cc2)C1c1ccccc1 (stereo unspecified), CC1CC(C)CN(CCCNC(=O)c2csc3c2CCCCC3)C1 (stereo unspecified), Cc1ccccc1CN1C(=O)CSCC1(C)C(=O)Nc1c(C)cccc1C (stereo unspecified), CC(NCCO)C(=O)C12CC3CC(CC(C3)C1)C2 (stereo unspecified), FC(F)(F)c1cc(-c2cccs2)nc(NCc2ccco2)n1 -2.47%, Cc1ccc(S(=O)(=O)N2[C@@H](Cc3ccccc3)CO[C@H]2CC(=O)OCc2ccccc2)cc1, O=C1C(=O)N(CCN2CCOCC2)C(c2cccc(Cl)c2)/C1=C(/O)c1ccc2c(c1)OCO2 (stereo unspecified), CCN(C(=O)CSc1ncnc2c1cnn2-c1ccccc1)C1CCS(=O)(=O)C1 (stereo unspecified), O=C(NCc1ccccc1)[C@H]1C[C@@H]1[C@H](NP(=O)(c1ccccc1)c1ccccc1)c1ccccc1, Cc1cc(Cl)ccc1OCc1nc(-c2ccncc2)no1, Nc1nc(C23CC4CC(CC(C4)C2)C3)cs1, COc1ccc(CCNC(=O)COc2ccc3c(c2)OCO3)cc1, Cc1cc(NC(=O)CSc2nc3c(cc2C#N)CCCCC3)no1, CC(C)CC1(C)NC(=O)N(CC(=O)Nc2ccc3c(c2)OCCO3)C1=O (stereo unspecified), CCCCNC(=S)N/N=C1\CCCCc2ccccc21, CCn1cc(C(=O)NC2CCCCCC2)c(=O)c2cc(S(=O)(=O)N3CCCCC3)ccc21, Cc1noc(C)c1S(=O)(=O)N(CC(=O)NCc1ccc(Cl)cc1)c1ccc2c(c1)OCO2, COc1ccc(C(C(=O)NCc2ccccc2)n2c(=O)c(-c3ccccc3)nc3ccccc32)cc1 (stereo unspecified), CN1OC[C@@H]2CN[C@H](c3ccc(-c4ccccc4)cc3)C[C@@H]21, COc1ccc(C2/C(=C(/O)c3ccc(OC(C)C)cc3)C(=O)C(=O)N2CCCN2CCOCC2)cc1 (stereo unspecified), COc1cc(OC)cc(/C(N)=N/O)c1, CC(OC(=O)c1c(F)cccc1F)C(=O)NCCC1=CCCCC1 (stereo unspecified), COC(=O)c1ccc2nc(-c3ccc(F)cc3)c(Cc3ccc(C)cc3)n2c1, Cc1nnc(N/N=C/c2ccccn2)[nH]c1=O, FC(F)(F)c1cccc(-c2nc3ccccc3n2C(c2ccccc2)c2nc3ccccc3[nH]2)c1 (stereo unspecified), CCOC(=O)[C@]12CCCC=C1N(CCC1=CCCCC1)C(=O)[C@H](CC(=O)N1CCN(C(=O)c3ccco3)CC1)C2, Cc1cccc(C)c1NC(=O)C(c1cccc2ccccc12)n1c(=O)c(-c2ccco2)nc2ccccc21 (stereo unspecified), Cc1cccc(C(=O)Nc2ccc(Oc3cnccn3)cc2)c1, COc1ccc(OC)c(NC(=O)Cc2cccs2)c1
